Measurements reported in the supplement of paper PMC6522484.
± gives the standard deviation of the averaged measurements.

What was measured:
DLD1 [1] = assay: cell viability (CellTiter-Glo) relative to plate median (fraction of plate median); higher = more viable cells; details: 5 µM; treatment time 24 h; reporter: 7TFP
Procedure, shortened: (§1)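 Library compounds, at a final 5 µM, stayed on reporter cells for 24 h. The cells were colorectal cancer lines stably transduced with lentiviral TCF/Wnt firefly luciferase reporters, seeded in 384-well plates 24 h before dosing. Firefly luciferase or CellTiterGlo luminescence from parallel plates was normalised to the plate median in webcellHTS2 (additive, no log transformation), and two independent replicates were averaged.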

HCT116 = assay: as above; details: 5 µM; treatment time 24 h; reporter: TCF4/Wnt
Procedure, shortened: as §1

SW480 [2] = assay: as above; details: 5 µM; treatment time 24 h; reporter: 7TFP
Procedure, shortened: as §1

DLD1 [3] = assay: TCF/Wnt firefly luciferase reporter signal relative to plate median (fraction of plate median); higher = higher Wnt reporter signal; details: 5 µM; treatment time 24 h; reporter: 7TFP
Procedure, shortened: as §1

SW480 [4] = assay: as above; details: 5 µM; treatment time 24 h; reporter: 7TFP
Procedure, shortened: as §1

SMILES	cell viability (DLD1 [1])	cell viability (HCT116)	cell viability (SW480 [2])	TCF/Wnt firefly luciferase reporter signal (DLD1 [3])	TCF/Wnt firefly luciferase reporter signal (SW480 [4])
O=c1[nH]cnc2nc[nH]c12	0.987 ± 0.061	1.04	0.913 ± 0.044	0.969 ± 0.043	1
CC(=O)OC1CCC23CC1(C)CCC2C(C)(C)CC3OC(C)=O (stereo not given)	0.999 ± 0.044	1.09 ± 0.021	1.02 ± 0.042	1.03 ± 0.014	0.93 ± 0.04
CO[C@H]1/C=C/O[C@@]2(C)Oc3c(C)c(O)c4c(O)c(c(/C=N/N5CCN(C)CC5)c(O)c4c3C2=O)NC(=O)/C(C)=C\C=C\[C@H](C)[C@H](O)[C@@H](C)[C@@H](O)[C@@H](C)[C@H](OC(C)=O)[C@@H]1C	1.01 ± 0.064	1.07 ± 0.13	1.05 ± 0.028	1.01 ± 0.037	1.08 ± 0.057
CCC[C@@H]1C[C@@H](C(=O)N[C@@H]([C@H]2O[C@H](SC)[C@H](O)[C@@H](O)[C@H]2O)[C@@H](C)O)N(C)C1	1.05 ± 0.12	1.03 ± 0.021	1.035 ± 0.0071	0.934 ± 0.015	1.04 ± 0.083
COc1ccc2cc([C@H](C)C(=O)O)ccc2c1	1.02 ± 0.039	0.981 ± 0.083	1.045 ± 0.0071	0.969 ± 0.13	0.941 ± 0.065
CCCCCCCC/C=C/CCCCCCCCOP(=O)([O-])OCC[N+](C)(C)C	0.984 ± 0.052	0.886 ± 0.2	1.02 ± 0.03	0.986 ± 0.034	0.982 ± 0.018
CCCN(CCC)S(=O)(=O)c1ccc(C(=O)O)cc1	1.03 ± 0.054	1.1 ± 0.078	1.1 ± 0.078	1.12 ± 0.21	1.115 ± 0.0071
CC(C)(C)NCC(O)c1cc(O)cc(O)c1 (stereo not given)	1.045 ± 0.0071	1.02 ± 0.061	1.09 ± 0.028	0.999 ± 0.03	1.03 ± 0.13
COc1cc2c(cc1OC)C(=O)C(CC1CCN(Cc3ccccc3)CC1)C2 (stereo not given)	1.05 ± 0.014	1.06 ± 0.042	1.06	1.12 ± 0.14	1.06 ± 0.05
CCOC(=O)c1ncn2c1CN(C)C(=O)c1cc(F)ccc1-2	0.944 ± 0.045	1.03	0.952 ± 0.025	0.996 ± 0.02	0.993 ± 0.0099
CC12CCC(CC1)C(C)(C)O2	0.996 ± 0.049	1.055 ± 0.0071	0.934 ± 0.019	1.21 ± 0.18	1.11 ± 0.099
O=c1cc(-c2ccc(O)cc2)oc2cc(O)cc(O)c12	0.982 ± 0.026	1.07 ± 0.028	1.02 ± 0.014	1.105 ± 0.0071	1.03 ± 0.05
COc1cc(/C=C/C(=O)O)ccc1O	1.004 ± 0.0092	1.11 ± 0.057	1.01 ± 0.038	0.972 ± 0.069	1.12 ± 0.078
Cc1cc(O)cc(C)c1Cl	0.903 ± 0.012	0.8955 ± 0.0021	0.918 ± 0.13	0.881 ± 0.059	1.01
O=C(Nc1ccc([N+](=O)[O-])cc1Cl)c1cc(Cl)ccc1O	0.764 ± 0.05	0.614 ± 0.13	0.779 ± 0.3	0.92 ± 0.064	0.964 ± 0.22
